Among the data in PubChem BioAssay AID624348 (National Center for Advancing Translational Sciences (NCATS), 2012) are outcome values, retold here.

Each structure is given as a SMILES string. The source made the active and inactive calls.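 The calls were made as follows: active = concentration cutting cell viability by half at or below 20 µM after three days; inconclusive = half-viability concentration between 20 and 30 µM; inactive = half-viability concentration of 30 µM or more.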

The nature of the test: qHTS for Inducers of the Endoplasmic Reticulum Stress Response (ERSR) in Human Glioma: Hit Validation in Cytotoxic Counterscreen. The settings on record: U87-MG glioma viability, CellTiter-Glo ATP luminescence, 72 h. The source says: Primary protein unfolding takes place for many diseases, including diabetes and hypoxia, , and triggers a reaction in the cells called ER stress response (ERSR). ). ERSR is designed as a repair mechanism, but ultimately leads to cell death via apoptosis if conditions triggering protein unfolding persist (1). The molecular clue to ERSR activation is the enhancement of the expression of key molecular chaperones, including the glucose regulated protein (GRP) 78. GRP78 is the main sensor for protein folding and the main actuator of the ERSR. In a collaboration between the Southern Research Institute and the NIH Chemical Genomics Center, a cell based screen was developed that reliably uses GRP78 as a sensor to identify small molecules as inducers of ERSR. In resting conditions, GRP78 binds proteins and acts as a natural repressor. Once unfolded proteins are present in the ER, GRP78 releases some of the repressors and binds to the unfolded proteins. The release of the repressors executes the ERSR program. Using a human glioma cell line in a miniaturized, luminescent format, a high-throughput screen was developed to identify actuators of the ERSR. This assay validates the hits identified in the primary screen in this cytotoxic counterscreen. Activity is undesirable in this assay. NIH Chemical Genomics Center [NCGC] NIH Molecular Libraries Probe Centers Network [MLPCN] MLPCN Grant: DA031669 Assay Submitter (PI): Maurizio Grimaldi, Southern Research Institute (1) Soboloff, J. and S. A. Berger (2002). "Sustained ER Ca2+ depletion suppresses protein synthesis and induces activation-enhanced cell death in mast cells." J Biol Chem 277(16): 13812-20.
Wild type U87-MG are dispensed at density 1000 cells/well into Greiner white solid bottom 1536-well assay plates. […] The plates are incubated at room temperature for 10 minutes and read in a ViewLux high-throughput CCD imager (PerkinElmer), wherein end-point measurements of luminescence through the quantitation of the ATP content, an indicator of metabolically active cells, are acquired.
(qHTS replaces the single test concentration by a dilution series.)
Take `CC(C)Cc1nn2c(=O)cc(COC(=O)CNC(=O)c3ccc(C(C)(C)C)cc3)nc2s1`: the molecule was classed as inactive. As for `CC(=O)N1CCOc2cc(S(=O)(=O)Nc3c(C)cccc3C(C)C)c(Cl)cc21`, the entry is “inactive”; as for `Cc1ccc(-c2cc(NC(=O)C(C)Oc3ccc(C)c(C)c3)on2)cc1` (stereo not drawn), “inactive”.
